Measured values: paper PMC13494018
Values without a mark were called inactive. The rule behind the calls is not given here.

B1: d8r1_design_ppi_823_dldesign_0_cycle1_af2pred (protein)
chain: SSSEEEIDAKLEAAVAAVKEATALAKAAVAEGPAALPALEAFAAEKTAEFAKLGGVGAAAGAALQAVVDAARAQLA
B2: d8r1_design_ppi_713_dldesign_0_cycle0_af2pred (protein)
chain: DEFLAEANAAAAATSPANAAALNAAFAAALAQSDVGEGIKTLAAAADALAAASTPADAANIGKATSYFIAYLSS
B3: d8r1_design_ppi_457_dldesign_0_cycle1_af2pred (protein)
chain: AAAKAAAAAEAEALIAKAEAVVKAIKDFTALAAASTPEDGAAALRAAENLKTTAVDLATQAAALAKALGRPDLATRATAVAQAAKDAM
B4: d8r1_design_ppi_295_dldesign_0_cycle0_af2pred (protein)
chain: SLKEKAEKHLELAQKYAEKAGKLRGVKIEVKGANLEELKALRKEFGAWADEAAKAGDKETAIEATRAAAHLGEAIDLLEEL
B5: d8r1_design_ppi_1238_dldesign_0_cycle0_af2pred (protein)
chain: MEETKKLIEEARKLAEEARRALKEDKERALELLREAANKASKALALADEESEELAEEAKKVLAEISKVAKELAK
B6: d8r1_design_ppi_14_dldesign_0_cycle1_af2pred (protein)
chain: AAAVAAAIEAAMRAAMPSDPAKAAELAALIAAKGLAGAKEAARKAMELFREDPELGKQAFAGVDAARAILAAA
B7: d8r1_design_ppi_701_dldesign_0_cycle1_af2pred (protein)
chain: EERRRRGEELLLEALALIGAAARDPAAAPAAVAALRAAAALVPELAPELERAAALVEAGLAAAKEAAAIVGSLALKMAS
B8: d8r1_design_ppi_227_dldesign_0_cycle1_af2pred (protein)
chain: GAKAKAKAVLDKAKEKLAEAMKAALDADESKKPEVYKLIAEAAAALAKGIAAYKAAKNEAQLKEAIAWFEKAIAAAEKAIKLAK
B9: d8r1_design_ppi_1305_dldesign_0_cycle1_af2pred (protein)
chain: MEAEKLAKELLEKAKELAALPMGEASKAAAALAKEYAAKNPEVALKAAKIAYEKAVKDPSVSSKVRQLLAAALAEATYELKKKKAAA
B10: d8r1_design_ppi_1335_dldesign_0_cycle0_af2pred (protein)
chain: EAAAAATIEAAAKAAAEFTGLPVEEVLALAALAAADPAAARALRERLGEEDPLRAAAADVMLTVVAQAKRELA
B11: d8r1_design_ppi_1314_dldesign_0_cycle0_af2pred (protein)
chain: SSEEEEAKRLAARAARAAARRLEEAAEERAAEDPEAARRAAEEGRRLAEEAEKGNAEEAKRALTEITRLLREVLA
B12: d8r1_design_ppi_895_dldesign_0_cycle1_af2pred (protein)
chain: MTPEAKSAFAAAQSLADAIKLGAKEGLLTPETRAALVEKLRAAAAEAAALDPAIAPQAAALAADAEAAAA
B13: d8r1_design_ppi_645_dldesign_0_cycle1_af2pred (protein)
chain: KIEKAKELLKKAKELLKEAKANPETAIEKAKAALADLSEAASLAAEAAKDPETKEEAEKLLAEAKKLGLEATQLLMKQSSLEEK
B14: d8r1_design_ppi_271_dldesign_0_cycle0_af2pred (protein)
chain: AAAELAATIAAAAAAAAADGPRGLALLAGAILRAFPSLSAETLAEIIRLAAADPAAAAEAIAALAAAHPEAAPALAAALRAALAELA
B15: d8r1_design_ppi_669_dldesign_0_cycle1_af2pred (protein)
chain: AAAAAAANVRKVGEVSIEYVERVDAVSGANFAAGAFRGLATLLPPEVAKHAAAAAEKVRETGEKETKEALIETIRTTTAEIAALIEA
B16: d8r1_design_ppi_31_dldesign_0_cycle1_af2pred (protein)
chain: DKYSQMAEVWGMLSEVVARVAAELGPEAAEEAIKRAGEAASAAAKDVEEGEKKAKEVKEWADKQLAAAAA
B17: d8r1_design_ppi_508_dldesign_0_cycle0_af2pred (protein)
chain: AGEEALEKAIKEVKELISEAAKALQESREKGIEKAKEGAKRAEKLKKEAAKEPLAERIGRVLESAKGFLEKLKEALEES
B18: d8r1_design_ppi_891_dldesign_0_cycle0_af2pred (protein)
chain: SAVREEAERKAEEVAELAKKDPEKGLEAMKAYLEELVAAGHREAALYAAARAASLMFSDPSTLETAIAVSRYAAELAA
B19: d8r1_design_ppi_516_dldesign_0_cycle1_af2pred (protein)
chain: AEEELRRQIEEQGERLEEAAEELRRLAEEARERDPAAGRALEAAAESLRGLVEIAKELDPGSAQGVIQVAERVAERARRLAEEYLAA
B20: d8r1_design_ppi_1162_dldesign_0_cycle1_af2pred (protein)
chain: MSLAEEAALEGQKNSPMLGAVLYGHAKRSDAAVAELLLEAAKGDAATARAQARAAAALLPPEEGARLVTDVTAALEADEKDK
B21: d8r1_design_ppi_560_dldesign_0_cycle0_af2pred (protein)
chain: SAEEEEEKLREEAEKAVAEAKATAAAFKAQAATATPEKAAALNAAVAALAGLIKIAEDPEARRGASRAAKSVIAHAKRVLAA
B22: d8r1_design_ppi_713_dldesign_0_cycle1_af2pred (protein)
chain: AEFLAQGRAAAAATSPANAAALEAAYAAAKAQEDKMEGMKILLATATTLAAASTPAEAVLIGKAAAYFIADLLS
B23: d8r1_design_ppi_310_dldesign_0_cycle1_af2pred (protein)
chain: ALAAALNSVAALAKLAAELLETDPAAGKQLAKNVAVALAKLGLTEEAARLKAATPEELKAVAKEAAAAAKAAAAALA
B24: d8r1_design_ppi_1191_dldesign_0_cycle0_af2pred (protein)
chain: AAAALAAQAAAYTATYNAASAALAVALADPSFSPQSQKNIAQSQVDAATKALEAATAYDPAQAAAWQAALDAAQAQLAAI
B25: d8r1_design_ppi_584_dldesign_0_cycle0_af2pred (protein)
chain: AAARAAEAAALKAKAKEIAAEAFSYAALSSRDEEAKKEADKKIEELKKLAKEAKAKGLEEAAKFAEDFAEGAETLKKVVEEA
B26: d8r1_design_ppi_1118_dldesign_0_cycle0_af2pred (protein)
chain: SEGSEALARFAKSMAEVAKIKAEEAAKVDAEVAAIFKEAAKLYEEAAKAAKEDVEKGKKLLTEANKKMAEGLAAMKKKKA
B27: d8r1_design_ppi_948_dldesign_0_cycle0_af2pred (protein)
chain: SEEAKKKYEEEKKKLEELRKEAEKLAAADPAAGGAIATLIDNGIAAGDKLYEAGSVESAAKLLESVREKAERLLAELRAAVAA
B28: d8r1_design_ppi_360_dldesign_0_cycle1_af2pred (protein)
chain: SEAYEKAVEEAAERVAALIKAAVAAGATPAEAWAAAAKKIEEERKKLKEKFGEEQAEEGARRITARAAKALLRAMAAREE
B29: d8r1_design_ppi_477_dldesign_0_cycle1_af2pred (protein)
chain: SAEDVKRAAAGLKAAAKAYAALAAENKEVKEAAKELEKAAKLLLEDPEKGREKAAEESLKLNQLVIKAAD
B30: d8r1_design_ppi_41_dldesign_0_cycle0_af2pred (protein)
chain: RGEEVLERVKESASRAMSLAAKDPSLSEKVLEALALASEAGRAIKTEGVEKGEELAKKAEELTKEIEEEAK
B31: d8r1_design_ppi_901_dldesign_0_cycle1_af2pred (protein)
chain: AAAAARADIATLLAFMTKAIAEGDESAANMAANGAIASGAKAGPELAAQAAAEAAAARAAALAAKAAAAA
B32: d8r1_design_ppi_587_dldesign_0_cycle1_af2pred (protein)
chain: MLTPEALNAIAKLGSEAGSLAAKATPEQKAEGRKLGELVAEKMLASSPEEALEIAKKLLEEGKKDLTYAVATATAASRVLRAYLQQLS
B33: d8r1_design_ppi_1045_dldesign_0_cycle0_af2pred (protein)
chain: SADTKEGADLFTKAAEQLLKVGEELLKKGKETGDEKLIKEALKYFEAAAAYAEAAATLAAKADAAAAAKAKELKEKAKKAAEEAKKAL
B34: d8r1_design_ppi_20_dldesign_0_cycle1_af2pred (protein)
chain: KEEKAEKMKKEAEKYVERAKADAAKLAGSPQAATAAKLAASAEKSAELMKKALEEGDFGLAEVFLAAAKAAAEQLAKMAAA
B35: d8r1_design_ppi_623_dldesign_0_cycle0_af2pred (protein)
chain: SAAAAAAAAAAKAALAAAKKKAEEAVKLTPEEAAKVLGEIAAAATAALAAATDAADRAALRAAAAEVFSTGAKNLAKAAKKAEE
B36: d8r1_design_ppi_1220_dldesign_0_cycle0_af2pred (protein)
chain: KEEEADKLAVEAMRLLGEAAELTKKATTKEQVEAAKKKAEEAKKKAEELLKVDPRKKGLAEALKSAAKKVLEAAEKKEKEL
B37: d8r1_design_ppi_661_dldesign_0_cycle1_af2pred (protein)
chain: AAADAAAAAAAATAGANAVAAAQLALELNPKSAIDLAEAAIAHFKKLAATGSPAVAAQANAAIAALEAVKAQAKKKLAAE
B38: d8r1_design_ppi_416_dldesign_0_cycle1_af2pred (protein)
chain: SDESARIKAETLGRISEAMREARRAAEEGDVERAREAAERAREAGREGAEKALELGDESTAESLRSTAEKVAERAERLAEEAAA

Molecular target: PDL1, Q9NZQ7
Sequence (Q9NZQ7 whole entry): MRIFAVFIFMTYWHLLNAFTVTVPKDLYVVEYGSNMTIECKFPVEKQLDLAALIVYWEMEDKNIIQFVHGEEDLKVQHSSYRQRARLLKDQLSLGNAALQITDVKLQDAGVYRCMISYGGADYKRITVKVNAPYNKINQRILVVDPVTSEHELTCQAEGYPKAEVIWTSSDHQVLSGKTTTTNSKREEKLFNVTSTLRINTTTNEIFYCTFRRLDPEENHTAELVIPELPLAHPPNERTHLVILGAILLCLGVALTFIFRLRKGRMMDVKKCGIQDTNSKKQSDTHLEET

| Binder | binding in a display sort |
| --- | --- |
| B1 | not found |
| B2 | not found |
| B3 | not found |
| B4 | not found |
| B5 | not found |
| B6 | binds (active) |
| B7 | not found |
| B8 | not found |
| B9 | not found |
| B10 | not found |
| B11 | not found |
| B12 | binds (active) |
| B13 | not found |
| B14 | not found |
| B15 | not found |
| B16 | not found |
| B17 | not found |
| B18 | not found |
| B19 | not found |

| Binder | binding in a display sort |
| --- | --- |
| B20 | not found |
| B21 | not found |
| B22 | not found |
| B23 | not found |
| B24 | not found |
| B25 | not found |
| B26 | not found |
| B27 | not found |
| B28 | not found |
| B29 | not found |
| B30 | not found |
| B31 | not found |
| B32 | not found |
| B33 | not found |
| B34 | not found |
| B35 | not found |
| B36 | not found |
| B37 | not found |
| B38 | not found |
